Screening results as filed in PubChem.
Pf apPOL block – Pf-apPOL DNA polymerase inhibition; inhibition, % at 10 µM; hit rate 0.25% among 210,000; Recombinant Pf-apPOL, molecular beacon fluorescence, 1.5 h
mHTT-CaM PPI inh – mHTT-calmodulin interaction abrogation | P42858 | AlphaScreen His-mHTT/GST-CaM binding, luminescence | inhibition, % at 15 µM | hit rate 3.6% among 190,000 | AID 1671202;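 note: 0% = both proteins with DMSO and 100% = one protein alone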
Numbers without * were called inactive; i = inactive; nt = no result shown; ! = not active in a repeat. The entries come from a sample that favours hits as a whole. Cut-off read from the data, not from the text of the source: active = inhibition above about 50%; inactive = the rest.

SMILES	Pf apPOL block	mHTT-CaM PPI inh
CC(C)(C)N=C1Nc2ccccc2NC12CCCN(C(=O)c1cccc(F)c1)C2 (stereo not drawn)	4	15
c1cnc2c(c1)ccc1cccnc12	5	nt
Cc1ccc(NC2=C(n3nnc4ccccc43)C(=O)c3ccccc3C2=O)cc1	3	52*
CCCC(=O)NC(c1ccccc1)c1cc(Cl)c2cccnc2c1O (stereo not drawn)	0	18
CC(C)(C)[C@H]1CCN2CCC[C@](c3ccccc3)(C1)[C@@]21CO1	-6	34
CCCn1ncc(N2CCC(C(=O)Nc3cc(C)ccc3OC)CC2)cc1=O	-2	77*
COc1cc(C)c(Br)cc1S(=O)(=O)N1CCC(C(N)=O)CC1	0	-11
O=C(c1cccs1)N1CCN(C(=O)C2CCCCC2)CC1	-8	nt
CN(C)c1ccc(C2C(C#N)=C(N)N(c3ccc(Cl)cc3)C3=C2C(=O)CCC3)cc1 (stereo not drawn)	-4	99*
CCOc1ccc(S(=O)(=O)N=C2C=C(Nc3cccc(C)c3)C(=O)c3ccccc32)cc1	2	82*
COc1ccc(NC(=O)N2CCc3cn(CC(C)C)c4cccc(c34)C2)cc1OC	-1	29
O=C(Nc1c2c(nn1-c1ccc([N+](=O)[O-])cc1)CSC2)c1cccc(C(F)(F)F)c1	6	57*
O=C(/C=C/c1ccc(-c2ccccc2[N+](=O)[O-])o1)c1ccco1	-4	71*
CC(=O)Nc1nonc1N1C(=N)S/C(=C\c2ccc(-c3cccc(Cl)c3Cl)o2)C1=O	7	18
Cc1ccc(C2C3=C(Nc4ncnn42)c2ccccc2OC3c2cccc(F)c2)cc1 (stereo not drawn)	-7	53*
O=C1CSC(c2cccs2)N1c1ccc(Oc2ccccc2)cc1 (stereo not drawn)	-1	-5
Cc1ccc(NC(=O)COc2ccc(Br)cc2)cc1	80*	-16
O=C(O)c1ccc(S(=O)(=O)c2ccccc2)cc1	-10	4
COc1cccc(OC)c1OCC(O)CN1CCN(c2ccccc2F)CC1 (stereo not drawn)	-4	5
COc1ccc(C(=O)Nc2c(C)ccc3nsnc23)cc1[N+](=O)[O-]	-8	-3
COC(=O)CNC(=O)NCCC1CCN(S(=O)(=O)c2ccc(C)cc2)CC1	-5	39
CC(=O)N(CN1C(=O)c2ccc([N+](=O)[O-])cc2C1=O)c1ccc(F)cc1	3	23
Brc1ccc(-c2csc(Nc3ccc4c(c3)OCO4)n2)cc1	-4	61*
CNc1ccc([N+](=O)[O-])cc1-n1cc2c(c1-c1ccc(OC)cc1)c(=O)n(C)c(=O)n2C	-3	36
CC(C)n1c(=O)c(NCc2ccc(OC(F)(F)F)cc2)nc2ccncc21	-5	24
SMILES	Pf apPOL block	mHTT-CaM PPI inh
Cc1cccc(CN2CCCn3nc(C(=O)NCc4cccnc4)cc3C2=O)c1	-2	-5
c1ccc(OCCCOc2ccccc2)cc1	-2	-124
COc1ccc2c(c1)N1CCN(c3ccc(C)cc3)CC1C(C(=O)NC1CC1)C2 (stereo not drawn)	2	65*
COc1cc(/C=C2\SC(=Nc3ccccc3)NC2=O)cc(I)c1O	3	68*
Cc1ccsc1C(=O)NCc1nnc2n1CCCC2	-5	-5
COc1cccc(NC(=O)CN2CCN(C3c4ccccc4-c4ccccc43)CC2)c1	0	25
N=Nc1[nH]c(N)c2ccccc12	-4	94*
COc1ccc(C(=O)N2CCc3cn(C)c4cccc(c34)C2)c(C)c1	-2	30
CCOc1ccccc1-c1ccc(C(=O)O)o1	-2	3
Cc1ccc(SCCN2CCN(CCc3ccccc3)CCC2=O)cc1	-2	34
Cc1cc(Br)ccc1NS(=O)(=O)c1ccc2nc(-c3ccccc3)[nH]c2c1	-9	-2
O=C(Nc1cccnc1)c1ccc2c(c1)OCCO2	0	0
CN(C)CCNC(=O)C1CCN(c2nc3ccc(-c4ccncc4)nc3s2)CC1	-6	-2
Cc1sc(C(=O)N2CCCC2)c2ncnc(NCc3ccc(F)c(Cl)c3)c12	4	100*
COc1ccc(C2C=C(c3cccc(Br)c3)Nc3ncnn32)c(OC)c1 (stereo not drawn)	-8	45
COc1ccccc1Nc1c([N+](=O)[O-])c(=O)oc2ccccc12	2	10
CCOc1ccc2c(=O)c(-c3ccc(OC)cc3)coc2c1	-9	-3
CCOc1ccc(C(=O)N2CCN(Cc3ccccc3)CC2)cc1	-9	-4
C[C@H]1COc2cc(N3CC[C@H](O)C3)ccc2S(=O)(=O)N1	-1	-8
O=S(=O)(c1cccs1)N1CCN(c2ccc(Nc3cccnc3)nn2)CC1	-1	-7
CC1(C(=O)NC2CCCCC2)CCC(=O)N1CCc1ccc(Cl)cc1 (stereo not drawn)	-11	14
O=C(Nc1ccc2c(c1)OCO2)N1CCC2(CC1)Nc1cc(F)ccc1-n1cccc12	-3	68*
O=C(Nc1cccc(O)c1)C1CC(c2cccc(Br)c2)=NO1 (stereo not drawn)	2	8
O=[N+]([O-])c1cccc(NC2=NS(=O)(=O)c3ccccc32)c1	-6	4
Cc1cccc(C2=NN(c3ccc(Br)cc3)[C@@H](C(=O)N3CCOC3=O)[C@@H]2c2ccc([N+](=O)[O-])cc2)c1	-10	50*
SMILES	Pf apPOL block	mHTT-CaM PPI inh
O=C(c1ccccc1)N1CCCC2(CC(c3ccc(Cl)cc3)=CO2)C1 (stereo not drawn)	0	100*
CC(=O)N1/C(=C/c2ccc(N(C)C)cc2)C(=O)c2ccccc21	-1	84*
CC(C)CC1C(=O)N(Cc2cn(Cc3ccco3)nn2)CCS(=O)(=O)N1Cc1ccc(-c2cccc(N(C)C)c2)cc1 (stereo not drawn)	-4	68*
N#Cc1c(N)nc(SCC(=O)c2ccc(O)c(O)c2)c(C#N)c1-c1ccc(O)cc1	27	31
CCOc1cc(/C=C2/C=C(c3ccc(C)cc3)OC2=O)ccc1O	8	55*
Cc1nc2cc(N3CC(C(=O)N4CCN(c5ccccc5)CC4)CC3=O)ccc2o1 (stereo not drawn)	-5	2
CC1(C)c2ccccc2N2CCC(=O)NC21C=Cc1cccs1 (stereo not drawn)	-9	nt
Cc1ccc2c(c1)C(=O)NC1(CCN(C(=O)c3ccc(F)c(Cl)c3)CC1)N2C	-3	-9
COc1ccc(/C=C/C(=O)Nc2c3c(nn2-c2ccc([N+](=O)[O-])cc2)CSC3)cc1OC	-6	45
CCc1ccc(N=c2oc3c(C)ncc(CO)c3cc2C(=O)Nc2ccc(F)cc2F)cc1	0	0
COc1ccc(OC)c(S(=O)(=O)n2cc([N+](=O)[O-])cn2)c1	-11	100*
CCC(C)Sc1nc2c(cnn2-c2ccccc2)c(=O)[nH]1 (stereo not drawn)	4	2
COc1ccc(NC(=O)N2CCn3cccc3C2Cc2ccccc2)c(OC)c1 (stereo not drawn)	-1	54*
Cc1ccccc1OCC1CNC(=O)O1 (stereo not drawn)	10	1
CN1CCN(Cc2ccc3c(c2)Cc2ccccc2-3)CC1	1	1
CCCN(Cc1ccsc1)C(=O)NCc1ccc(F)cc1	-11	-14
COc1ccccc1-c1nnc(NC(=O)COc2ccccc2)o1	0	77*
N#Cc1ccc(C(=O)NCC2CCN(c3cc(-c4cccnc4)[nH]n3)CC2)cc1	-2	9
O=C(Nc1cnc(-c2ccc(F)cc2)nc1)c1ccc(F)cc1	-2	1
COc1cc(CN2CCSCC2)cc(I)c1O	-2	6
CCOc1cccc(C(Nc2ccccn2)c2ccc3ccc(C)nc3c2O)c1 (stereo not drawn)	-1	59*
